Bioassay records from PubChem BioAssay.
Sa growth inh – S. aureus growth inhibition at 42 and 30 °C, primary screen, LtaS inhibitor project, RN4220, two temperatures | OD600, 20 h, 42 °C; stronger effect = lower value | relative growth, % (no concentration beside the values) | actives 0.53% (n = 170,000);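 active = relative growth at most 50% at the other temperature and 20+ points below 30 °C, or under 10% at both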
HCMV UL50-53 inh – inhibitors of HCMV UL50-UL53 interaction, biochemical, HTRF | inhibition, % (no concentration beside the values) | normalized percent inhibition | actives 0.15% (n = 190,000) | AID 1918969, 2023 | HCMV UL50-UL53 nuclear egress complex (human cytomegalovirus); in the data active = inhibition above about 27%, passing the limit was not always enough
Sa helicase inh – inhibitors of S. aureus replicative helicase, primary screen, biochemical, fluorescence unwinding readout; inhibition, % (no concentration beside the values); actives 0.05% (n = 120,000); purified S. aureus helicase, fluorescence unwinding assay; in the data active = inhibition above about 25%, passing the limit was not always enough;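 also: 0% = mean of negative control wells and 100% = mean of positive control wells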
The depositor's hits bear a star; nt = not tested or not shown; ! = not active in a repeat. This excerpt belongs to a sample that is enriched for hits.

SMILES	Sa growth inh	HCMV UL50-53 inh	Sa helicase inh
COc1ccc(Br)cc1-c1nc(CSc2nc(C)cc(=O)[nH]2)c(C)o1	nt	-33	nt
CCOC(=O)COc1ccccc1C1C(C(=O)OCC)=C(N)Oc2n[nH]c(-c3ccccc3)c21 (stereo unspecified)	97	-15	10
Cc1ccc2oc(-c3ccccc3)cc(=O)c2c1	97	-2	nt
CCc1ccc(C2C3=C(CC(c4ccccc4O)CC3=O)Nc3onc(C)c32)cc1 (stereo unspecified)	nt	6	nt
CCC[C@@H]1C[C@@H](C(=O)N[C@H]([C@H]2O[C@H](SC)[C@H](O)[C@@H](O)[C@H]2O)[C@H](C)O)N(C)C1	0.0*	-37	nt
CCOc1ccc2c(c1)sc(=N)n2Cc1ccc(Cl)cc1	131	-35	6
CCN1c2ccccc2C2=C(C(c3ccccc3)C(C#N)=C(N)O2)S1(=O)=O (stereo unspecified)	109	-20	18
CCC[C@@H]1C[C@@H](C(=O)N[C@@H](C2O[C@H](SC)[C@H](O)[C@@H](O)[C@H]2O)[C@H](C)Cl)N(C)C1 (stereo partly specified)	-1.1*	-15	nt
Cc1cc(=O)[nH]c(SCC(=O)Nc2ccc(N3CCCC3)cc2)c1C#N	87	-10	14
CCCn1cnc2cc(NCc3ccc(Br)cc3)ccc21	0.3*	8	5
CCN(CC(=O)NC1CCS(=O)(=O)C1)c1nc(-c2cccnc2)nc2sc3c(c12)CCCC3 (stereo unspecified)	86	-34	14
COc1ccc(CNc2ccc3cn[nH]c3c2)c(OC)c1C	125	52*	2
Cc1cccc(-c2nc3c(cnn3-c3ccccc3)c(=O)n2-c2ccc(Br)cc2)c1	96	56*	nt
Cc1sc(-c2noc(C3CCC3)n2)cc1NC(=O)c1ccsc1	nt	-6	nt
CC1(C)CC(=O)c2cc(-c3ccc(Br)cc3)n(CC(=O)O)c2C1	101	6	14
CC(C)OC1(O)C(=O)c2ccccc2C(=O)C1(O)OC(C)C (stereo unspecified)	84	99*	3
COc1ccc(Cl)cc1NC(=O)c1cn(C2CCCCC2)c(=O)c2c1c1ccccc1n2C	101	14	nt
CO/N=C(/C(=O)N[C@@H]1C(=O)N2C(C(=O)O)=C(COC(C)=O)CS[C@H]12)c1csc(N)n1	1.1*	-14	nt
O=C(CC1(O)C(=O)c2ccccc2C1=O)c1ccccc1	111	-42	28
O=S(=O)(c1cccc(Cl)c1)N1CCN(c2nc3ccccc3n3cccc23)CC1	nt	-28	nt
CCCCNC(=O)CSC1=NS(=O)(=O)c2ccccc2N1CC	nt	-32	nt
CC(Sc1nc2ccccc2c(=O)n1Cc1ccco1)C(=O)c1ccc(F)c(F)c1 (stereo unspecified)	89	-4	-9
Cc1nn(-c2ccccc2)c(C)c1CN(C)C(=O)C1COc2ccccc2O1 (stereo unspecified)	93	-19	9
O=c1[nH]c(=O)n([C@H]2C[C@H](O)C(CO)O2)cc1I (stereo partly specified)	nt	-53	nt
NC[C@H]1O[C@H](O[C@H]2[C@H](O)[C@@H](O[C@H]3O[C@H](CO)[C@@H](O)[C@H](N)[C@H]3O)[C@H](N)C[C@@H]2N)[C@H](N)C[C@@H]1O	-0.6*!	-30	nt
SMILES	Sa growth inh	HCMV UL50-53 inh	Sa helicase inh
CC(C)(C)P(=NC(=O)C(F)(F)F)(N1CCCCC1)N1CCCCC1	97	-22	-7
CC(=O)Nc1cccc(N2CCn3c(nc4ccccc43)C2)c1	nt	20	nt
COc1ccc(OCC(O)Cn2c(=N)n(CCN3CCCCC3)c3ccccc32)cc1 (stereo unspecified)	118	-12	nt
Clc1cc(Cl)cc(-c2ccc(CNCc3ccco3)o2)c1	nt	-4	nt
O=C1NC(Cc2c[nH]c3ccccc23)C(=O)N1CN1CCCCC1 (stereo unspecified)	80	-36	8
Cc1nonc1CSCC(=O)O	69	0	-6
COc1cc(/C=C2\C(=O)N(c3ccc(Cl)c(C(=O)O)c3)N=C2C)ccc1OCc1ccccc1	nt	26	nt
c1ccc(-c2nn(-c3ccccc3)c3c2cnc2ccccc23)cc1	109	nt	13
CC1(C)S[C@@H]2C(NC(=O)C(C(=O)O)c3ccccc3)C(=O)N2C1C(=O)O (stereo partly specified)	nt	-12	nt
CCCCC(=O)OC1=C(C(=O)c2ccccc2)N(CC)S(=O)(=O)c2ccccc21	15	6	nt
c1ccc(-n2nnnc2OCCOc2nnnn2-c2ccccc2)cc1	97	4	16
Clc1nnc(-c2ccccc2)c(-c2ccccc2)n1	-0.6*	-90	nt
N#CSc1c(Cl)nc2sccn12	1.8*	-18	0
CCCn1c(SC)nc2ccccc2c1=O	86	18	-13
CCCCN1C(C(=O)c2ccccc2)=C(OC(C)=O)c2ccccc2S1(=O)=O	-0.5*	-18	nt
Cc1cc(C)n(-c2ncc(C#N)cn2)n1	nt	-13	nt
COc1nonc1NC(C)=O	91	3	4
Cc1onc(-c2c(Cl)cccc2Cl)c1C(=O)N[C@@H]1C(=O)N2[C@@H]1SC(C)(C)[C@@H]2C(=O)O	-0.4*	-9	nt
O=C(NCCc1ccccc1)c1c(O)nc2ccccn2c1=O	61	-30	-10
O=C(c1ccccc1)N1CCCC(c2nc3c(nnn3Cc3ccc(F)cc3F)c(=O)[nH]2)C1 (stereo unspecified)	91	-10	nt
CCN(CC)CCCNC(=O)C1CCN(C2=NS(=O)(=O)C(c3ccc(OC)cc3)=C2C)CC1	nt	-78	nt
O=C1CC(=O)N(Cc2ccco2)C(=O)N1	98	87*	-9
CSc1nc(NC(C)C)c(C#N)c(-c2ccccc2)n1	nt	29*	nt
Cc1cccc(Cc2cnc(N3C(=N)SC(C)C3=O)s2)c1 (stereo unspecified)	2.8*	nt	0
CCOC(=O)c1oc2ccccc2c1CN1C(=O)c2ccccc2C1=O	92	-12	-20
SMILES	Sa growth inh	HCMV UL50-53 inh	Sa helicase inh
CCCCCNC(=O)CCCCCn1c(=O)[nH]c2ccsc2c1=O	95	-5	nt
Cc1ccc(CN2CCN(/N=C/C=C/c3ccco3)CC2)cc1	114	-10	-8
Cc1onc(-c2ccccc2)c1C(=O)NC1C(=O)N2[C@@H]1SC(C)(C)[C@@H]2C(=O)O (stereo partly specified)	-0.9*	-13	nt
Cc1ccc(N2CC(c3nnc(NC(=O)c4c(-c5ccccc5)noc4C)s3)CC2=O)cc1C (stereo unspecified)	nt	-17	nt
CCS(=O)(=O)c1ncc(Cl)c(C(=O)Nc2ccc(S(N)(=O)=O)cc2)n1	nt	-71	nt
Cc1ccc(C)c(-c2nnc(NC(=O)c3ccc(S(=O)(=O)N4CCc5ccccc54)cc3)o2)c1	1.9*	-24	21
COc1cccc2c1C(=O)c1c(O)c3c(c(O)c1C2=O)C[C@@](O)(C(=O)CO)C[C@@H]3O[C@H]1C[C@H](N)[C@H](O)[C@H](C)O1	1.8*!	-178	nt
O=C(O)c1ccccc1NS(=O)(=O)c1ccccc1	120	3	13
CCC1CCCCN1C(=O)CN1C(=O)CSc2ccc(S(=O)(=O)N(CC)CC)cc21 (stereo unspecified)	nt	-13	nt
O=C1c2ccccc2C(=O)C2(O)OCCOC12O (stereo unspecified)	93	106*	23
COC(=O)C1=C(C)NC(=O)C1(NS(=O)(=O)c1ccc(C)cc1)C(F)(F)F (stereo unspecified)	72	4	4
COc1cccc(C(=O)Nc2ccc(-c3nc(C)no3)cc2)c1	nt	7	nt
COc1cc(OC)c(OC)cc1CN1CCN(c2cccc(C)c2C)CC1	107	73*	-8
